Screening data: PubChem BioAssay, National Center for Advancing Translational Sciences (NCATS)
Compounds with a hit are over-represented: about 4% of the library has one in this group of screens.
Glioma ERSR ind – induces the endoplasmic reticulum stress response in human glioma cells; U87-MG GRP78 promoter luciferase reporter, 16 h; Potency, µM, for inactives: at the top dose activation, hits mostly activators; actives 0.02% (n = 420,000); AID 602332; active = well fitted activation curve with a large enough effect; note: potency is the fitted concentration of half-maximal effect; series mostly up to about 76 µM; % of control where 0% means no effect; nearly all actives have a fitted effect of over 35% in size
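Stably transfected U87-MG glioma cells carrying a GRP78-based luciferase sensor; 16 h compound incubation. Luminescence end-point read 10 min after Bright-Glo addition at room temperature.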
D1 potentiator – potentiators of human D1 dopamine receptor; AID 504651; HEK293 TREx D1 cells, calcium flux, dopamine EC20 potentiation; actives 0.036% (n = 360,000); potentiation, % at 10 µM; in the data active = potentiation above about 30%; note: 0% is about no effect
D1 ag – agonists of human D1 dopamine receptor. HEK293 T-REx D1 cells, calcium flux, agonist mode. activation, % at 2 µM. actives 1% (n = 360,000). AID 504660; note: 0% is about no effect
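Tetracycline-induced HEK293 TREx D1 cells, force-coupled to calcium signalling, were dye-loaded with a no-wash calcium kit. Compound was pin-added after a 10 s baseline. Fluorescence was read kinetically at 1 cycle/s for 180 s, with calcium rises flagged as agonism.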
D1 antag – human D1 dopamine receptor antagonism | P21728 | actives 3.2% (n = 360,000) | activity change, negative = inhibition, % at 10 µM | HEK293 TREx D1 cells, calcium flux, dopamine EC80; active compounds read low | AID 504652; in the data active = activity change below about -30%; note: % is set by controls: 0 for no effect and ±100 for the full control effect
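Compound effects on dopamine-evoked calcium signalling were measured in tetracycline-induced HEK293 Trex D1 cells. Dopamine at EC80 followed a 180 s compound pre-read, and fluorescence was tracked kinetically for 180 s more.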
TRHR agonist – agonists of human TRH receptor | P34981 | TRHR cells, calcium flux fluo-8, FDSS agonist mode | activation, % at 2 µM | actives 0.18% (n = 360,000) | AID 493084; note: 0% is about no effect
Target sequence (P34981 whole entry, looked up): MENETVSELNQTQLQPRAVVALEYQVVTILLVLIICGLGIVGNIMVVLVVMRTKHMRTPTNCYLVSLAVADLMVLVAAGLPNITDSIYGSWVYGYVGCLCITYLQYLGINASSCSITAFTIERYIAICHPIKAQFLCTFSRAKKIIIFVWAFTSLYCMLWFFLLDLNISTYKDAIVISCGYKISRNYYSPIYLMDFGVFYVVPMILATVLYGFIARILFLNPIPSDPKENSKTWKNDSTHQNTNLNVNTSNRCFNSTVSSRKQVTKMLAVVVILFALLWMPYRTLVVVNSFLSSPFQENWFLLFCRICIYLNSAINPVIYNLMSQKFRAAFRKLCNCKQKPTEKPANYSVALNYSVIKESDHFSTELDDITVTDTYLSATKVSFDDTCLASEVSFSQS
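Read-out: compound-evoked intracellular calcium rise in TRHR cells, fluo-8 dye, kinetic FDSS fluorescence at 1 s/cycle following a 10-cycle baseline. Cells cultured overnight before dye loading (30 min–1.5 h, RT).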
TRHR enhancer – allosterically enhances the human TRH receptor; P34981; TRHR cells, fluo-8 calcium fluorescence, EC20 TRH enhancement; enhancement, % at 2 µM; actives 0.66% (n = 360,000); AID 493056; in the data active = enhancement above about 30%; note: 0% is about no effect
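Enhancer read-out: after compound pinning and an initial kinetic agonist-mode read, an EC20 of TRH (10 nM final) was injected and fluo-8 calcium signal (Ex 480/Em 530) followed at 1 s/cycle for 100 cycles in TRHR-expressing cells.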
Starred values were filed as active, the others as inactive; nt = not tested or not shown. Cut-off read from the data, not from the text of the source, unless noted: active = activation above about 30%; inactive = the rest.

SMILES	Glioma ERSR ind	D1 potentiator	D1 ag	D1 antag	TRHR agonist	TRHR enhancer
COc1c(/C=N/Nc2ccc([N+](=O)[O-])cc2[N+](=O)[O-])c(C)nn1-c1ccccc1	-5%	0	0	-33*	0	16
CN(C)S(=O)(=O)Oc1ccsc1C(=O)Nc1ccc(Br)cc1	-2%	-6	2	-1	1	4
CCOC(=O)c1c(NC(=S)Nc2ccc(OC)cc2)sc2c1CCCCC2	0%	1	3	7	0	0
CCOC(=O)NC(=O)c1cn(CCNCCO)c(=O)[nH]c1=O	-2%	2	2	8	1	-2
Cc1cc(C)cc(C(N)=Nc2cccc(C#N)c2)c1	-2%	-4	2	-50*	-2	11
Cc1ccc(NC(=O)Cn2cc(S(=O)(=O)N3CCCC3)c(S(=O)(=O)N3CCCC3)c2)cc1F	-3%	-6	2	-18	1	32*
Cc1nc(-c2ccc(S(=O)(=O)N3CCN(C4c5ccccc5-c5ccccc54)CC3)s2)cs1	-4%	-4	1	6	0	3
Oc1c(C=C2N=c3ccccc3=N2)sc(=S)n1-c1ccccc1	-6%	-6	8	-3	-1	3
Cc1ccc2cc(C#N)c(N3CCCN(C(=O)c4cnccn4)CC3)nc2c1	-2%	0	0	-10	0	11
Cc1cc(C)c(S(=O)(=O)NCc2ccc3c(c2)cc(C)n3C)c(C)c1	3%	-8	-2	-37*	0	5
CC(C)(C)C(=O)Nc1ccccc1C(=O)Nc1ccncc1	-6%	-6	0	3	1	-9
Cc1ccc([N+](=O)[O-])c(OCCN2CCCCCC2)c1	3%	-14	4	2	-1	11
Cc1ccccc1NC(=O)CSc1ccc(-c2ccco2)nn1	-2%	-9	4	-71*	0	-6
NC(=S)NN=C1CSSC1	35µM*	nt	nt	nt	nt	nt
O=C(Nc1ccc(Cl)c(Cl)c1)N1CCC(c2ccccc2)C1 (configuration not stated)	3%	-6	12	-43*	0	-6
COc1cc(/C=N/N(c2ccccc2)c2ccccc2)ccc1O	-14%	2	1	-6	0	1
CCCCOC(=O)/C=C/c1c(C)[nH]c(=O)[nH]c1=O	-2%	-5	-1	1	0	-4
COc1cc(OC)cc(-c2cn[nH]c2N)c1	0%	-5	1	-1	0	-1
Cc1ccc(OCCN2CCN(C)CC2)c([N+](=O)[O-])c1	0%	0	4	-38*	1	15
COc1cc(NC(=O)Cn2nc(C(F)(F)F)c(Br)c2C)cc([N+](=O)[O-])c1	-5%	-2	22	-34*	0	-4
Cc1cccc(NC(=S)NNC(=O)c2ccccc2OC(F)F)c1	0%	-4	5	-40*	-1	-10
CN(CCC#N)C(=O)COC(=O)c1c2c(nc3ccccc13)/C(=C\c1ccco1)CC2	3%	nt	nt	nt	nt	nt
CC[C@]1(c2ccccc2C)ON(c2ccccc2C(F)(F)F)C1=O	8%	-1	2	nt	-1	24
C/C(=N\O)c1ccco1	-1%	8	-2	-18	0	1
CCOC(=O)C1CCN(S(=O)(=O)c2c(Cl)ccc3nonc23)CC1	nt	-8	4	-35*	3	4
SMILES	Glioma ERSR ind	D1 potentiator	D1 ag	D1 antag	TRHR agonist	TRHR enhancer
O=[N+]([O-])c1ccc2nc(Cl)nc(-c3ccccc3)c2c1	2%	-1	1	-34*	-1	-2
Cc1cc(Br)cc2c1N(Cc1ccccc1OC(C)C)C(=O)C2=O	nt	-1	1	-51*	-1	-8
Clc1ccc(N/N=C/c2ccncc2)cc1Cl	9%	-10	4	-34*	2	-1
Cc1ccc(NC(=O)C2CCN(S(=O)(=O)c3ccc(N4CCCC4=O)cc3)CC2)cc1Cl	-8%	-10	12	-71*	0	-10
Cc1ccccc1-c1nnc(SCC(=O)Nc2ccc3c(c2)OCCO3)n1N	-2%	-2	0	-6	0	0
CCNc1ncc2nc(-c3cn(C)c4ccccc34)c(=O)n(Cc3cccc(OC)c3)c2n1	-4%	nt	nt	nt	nt	nt
COc1cc(OC)c(OC)cc1CN1CCN(Cc2ccco2)CC1	-4%	1	4	-33*	0	5
O=C(NCCc1ccccc1)C(=O)NCC1(c2ccccc2)CCCC1	-2%	-8	9	-31*	2	3
CCOc1ccc(-c2c(C)nn3c(C)c(C(=O)NCc4ccc(C)o4)cnc23)cc1OCC	nt	-7	5	-34*	0	-4
O=C(CSc1ccccn1)Nc1ccc2ccccc2c1	nt	-3	1	-8	-2	-10
CCc1nnc(NS(=O)(=O)c2ccc(NCc3cc(Cl)cc(Cl)c3O)cc2)s1	-1%	0	33*	6	0	11
COc1ccc(CN2CCN(CCCc3ccccc3)C(CCO)C2)c(OC)c1 (configuration not stated)	-3%	-2	-3	-17	0	-2
Cc1ccc(NC(=O)Cn2c(O)c(N=NC(=O)c3cc([N+](=O)[O-])ccc3O)c3ccccc32)cc1	nt	-7	-1	-40*	0	2
COc1ccccc1N1CCN(c2nc3ccc(C)cc3n3nnnc23)CC1	0%	-2	3	-30*	-1	-1
CC1CCN(C(C(=O)Nc2ccc3c(c2)OCO3)c2ccccc2)CC1 (configuration not stated)	-3%	-9	2	-42*	-1	-9
CC(C)c1cc(=O)oc2c3c4c(cc12)CCCN4CCC3	-5%	-5	30*	6	6	1
Cc1cc(OCC(=O)Nc2ccc(S(=O)(=O)N3CCN(C)CC3)cc2)ccc1Br	-3%	-1	33*	-72*	1	-3
O=C(CCCn1c(=O)c2ccccc2n(CC(=O)NCc2ccco2)c1=O)NCc1ccco1	-3%	-11	2	-19	0	2
